# Screening data: PubChem BioAssay, Sanford-Burnham Center for Chemical Genomics
# Mdm2-MdmX inh = inhibitors of human Mdm2-MdmX association, primary screen, cell-based, luminescence, split luciferase, SaOS-2, uHTS | 330,000 tested, 3% active | inhibition, % at 8 µM | Protein Mdm4 (Homo sapiens) + E3 ubiquitin-protein ligase Mdm2 (Homo sapiens), … | SaOS-2 split-luciferase Mdm2/MdmX complementation;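 active = inhibition of at least 50% at 8 µM in the primary screen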
# Target sequence (O15151 whole entry, looked up): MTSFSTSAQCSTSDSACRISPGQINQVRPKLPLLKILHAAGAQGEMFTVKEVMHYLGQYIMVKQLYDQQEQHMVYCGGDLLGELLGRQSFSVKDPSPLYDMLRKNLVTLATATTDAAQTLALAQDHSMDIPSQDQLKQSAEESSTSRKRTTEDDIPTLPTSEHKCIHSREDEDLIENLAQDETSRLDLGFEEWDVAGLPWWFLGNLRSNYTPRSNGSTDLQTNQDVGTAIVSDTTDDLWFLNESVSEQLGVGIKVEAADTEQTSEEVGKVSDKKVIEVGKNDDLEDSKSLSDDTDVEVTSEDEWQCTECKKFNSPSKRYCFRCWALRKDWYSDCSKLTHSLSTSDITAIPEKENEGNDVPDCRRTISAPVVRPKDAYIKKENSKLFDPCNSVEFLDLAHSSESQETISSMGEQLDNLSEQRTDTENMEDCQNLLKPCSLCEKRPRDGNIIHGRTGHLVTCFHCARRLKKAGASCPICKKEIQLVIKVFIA
# Target sequence (Q00987 whole entry, looked up): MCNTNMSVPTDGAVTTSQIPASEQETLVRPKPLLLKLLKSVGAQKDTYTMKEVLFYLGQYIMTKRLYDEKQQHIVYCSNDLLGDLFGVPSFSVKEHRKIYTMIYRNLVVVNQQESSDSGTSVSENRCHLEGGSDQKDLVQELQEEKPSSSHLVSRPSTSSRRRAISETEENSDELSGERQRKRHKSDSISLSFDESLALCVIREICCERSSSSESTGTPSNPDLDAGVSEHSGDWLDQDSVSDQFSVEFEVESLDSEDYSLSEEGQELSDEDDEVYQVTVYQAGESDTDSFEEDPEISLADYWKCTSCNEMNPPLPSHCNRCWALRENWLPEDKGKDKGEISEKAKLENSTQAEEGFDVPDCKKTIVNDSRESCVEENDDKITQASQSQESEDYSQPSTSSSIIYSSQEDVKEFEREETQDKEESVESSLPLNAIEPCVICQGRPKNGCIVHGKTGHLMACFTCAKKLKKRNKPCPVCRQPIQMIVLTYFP
# tim10-1 inh = growth inhibitors of tim10-1 mutant yeast, primary screen, luminescence, uHTS. S. cerevisiae tim10-1 ts strain growth, BacTiter-Glo, 24 h. 330,000 tested, 2.2% active. AID 463190, 2010. inhibition, % at 20 µM;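 active = inhibition of at least 40%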;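 also: mutant grown at 25 °C; 0% = DMSO wells with yeast and 100% = wells holding no yeast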
# TIM10 inh = growth inhibitors of isogenic TIM10 control yeast, primary screen, counter-screen for tim10-1 yeast inhibitor project, luminescence, uHTS. S. cerevisiae TIM10 strain growth, BacTiter-Glo luminescence, 24 h. inhibition, % at 10 µM. 330,000 tested, 1.4% active. AID 463195, 2010;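 active = inhibition of 40% or more at the single tested concentration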;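 also: wild-type TIM10 isogenic control strain grown at permissive 25 °C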
# MPTP inh = mitochondrial permeability transition pore inhibitors, primary screen, biochemical, isolated mouse mitochondria, absorbance | Ca2+ swelling absorbance, 30 min | inhibition, % at 10 µM | 360,000 tested, 1.4% active;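 active = inhibition of 50% or more, scaled per plate between neutral and stimulator controls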;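 also: 0% = DMSO wells given calcium and 100% = 1 mM EGTA wells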
# tim23-1 inh = growth inhibitors of tim23-1 mutant yeast, primary screen, luminescence, uHTS; inhibition, % at 20 µM; 330,000 tested, 1.3% active; S. cerevisiae tim23-1 growth, BacTiter-Glo luminescence, 24 h;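 active = growth inhibition of the mutant yeast at or above 50%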;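 also: temperature-sensitive mutant grown at 25 °C; plate controls were DMSO-treated mutant yeast for no effect and medium wells lacking yeast for full effect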
# tim10-1 conf = growth inhibitors of tim10-1 mutant yeast, confirmation, single concentration, luminescence, S. cerevisiae; shares compounds with tim10-1 inh; S. cerevisiae tim10-1 ts strain growth, BacTiter-Glo, 24 h; inhibition, % at 20 µM; 7,400 tested, 56% active; AID 463213, 2010;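 active = inhibition of yeast growth at or above a set limit in either of two repeat tests at 20 µM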;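 also: tim10-1 mutant grown at permissive 25 °C to find synthetic lethal compounds; 0% = DMSO yeast wells and 100% = medium wells without yeast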
# TIM10 conf = growth inhibitors of wild-type TIM10 yeast, confirmation, counter-screen for tim10-1 synthetic lethality project, single concentration, luminescence, S. cerevisiae | shares compounds with TIM10 inh | S. cerevisiae tim10 strain growth, BacTiter-Glo luminescence, 24 h | inhibition, % at 10 µM | 4,600 tested, 63% active;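 active = inhibition of yeast growth at or above a set limit in either of two replicates at 10 µM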;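 also: this counterscreen used the strain with wild-type TIM10; 0% = yeast with DMSO and 100% = medium wells lacking yeast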
# tim23-1 conf = tim23-1 mutant yeast growth inhibitors, confirmation, luminescence, single concentration; shares compounds with tim23-1 inh; S. cerevisiae tim23-1 growth, BacTiter-Glo luminescence, 24 h; inhibition, % at 20 µM; 4,400 tested, 83% active; AID 463218, 2010;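 active = inhibition above about 39% in either of two replicate wells at 20 µM, limit read from the data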;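 also: temperature-sensitive tim23-1 mutant grown at 25 °C; 0% = DMSO wells with yeast and 100% = medium wells without yeast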
# Mdm2 MdmX conf = Mdm2-MdmX complex disruptors, retested hits, confirmation, luminescence, single concentration | shares compounds with Mdm2-MdmX inh | Mdm2-MdmX binding, luminescent assay | inhibition, % at 8 µM | 10,000 tested, 55% active | AID 489028, 2010; in the data active = inhibition above about 40%
# FLuc counter = full-length luciferase signal inhibition, confirmation, counter-screen for Mdm2/MdmX interaction inhibitor project, cell-based, single concentration, SaOS-2; shares compounds with Mdm2-MdmX inh; SaOS-2 full-length luciferase counterscreen, luminescence; inhibition, % at 8 µM; 6,200 tested, 77% active;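 active = mean inhibition at 8 µM reaching about 37%, which flags the compound as non-specific, limit read from the data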;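 also: p53-null SaOS-2 cells with luciferase driven by a doxycycline-inducible promoter; compound on cells about two nights before reading with doxycycline added after day one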
# Numbers without * were called inactive; x = no result given. Sampled rows, rich in hits. Any-hit rate of the full collection: about 6.3%.
SMILES,Mdm2-MdmX inh,tim10-1 inh,TIM10 inh,MPTP inh,tim23-1 inh,tim10-1 conf,Mdm2 MdmX conf,others
COc1ccccc1-c1ncn(Cc2cccc(-c3ccccc3)c2)c1CC(C)C,x,x,x,20,x,x,x,
CCN1CCN(CCCNC(=O)c2ccc(/C=C3/Oc4ccccc4N(Cc4cccc(C)c4)C3=O)cc2)CC1,100*,49*,-2,-2,57*,7,33,tim23-1 conf=48*
Cn1ccc2c(-c3ccc4c(c3)OCCO4)cc3c(c21)C1CCC3O1 (stereo unspecified),x,x,x,-1,x,x,x,
COC(=O)CCC(=O)Nc1sc(C)c(C)c1C(N)=O,-1,3,5,-5,4,x,x,
Cc1ccc(C2Oc3ccccc3C3=C2C(c2cccs2)n2ncnc2N3)cc1 (stereo unspecified),58*,42*,45*,1,48,26,70*,TIM10 conf=16;FLuc counter=37*
O[C@@H]1[C@@H](O)C=C2CCN3Cc4cc5c(cc4[C@H]1C23)OCO5 (stereo partly specified),84*,88*,90*,2,76*,84*,76*,TIM10 conf=89*;tim23-1 conf=77*;FLuc counter=101*
COc1ccc(N2C(=O)c3ccccc3NC(=O)C2C(=O)Nc2ccc(N3CCOCC3)cc2)cc1 (stereo unspecified),x,x,x,5,x,x,x,
CCOC(=O)C1=C(C)N=c2sc(=Cc3cc(Cl)c(OCC(=O)O)c(Cl)c3)c(=O)n2C1c1cccc(OC)c1 (stereo unspecified),x,x,x,1,x,x,x,
CN(C)c1ncnc2c1ncn2[C@H]1CN(Cc2ccc(Cl)cc2)C[C@@H](CO)O1,x,x,x,-1,x,x,x,
CN(C)CC(C(=O)c1ccccc1)c1ccccc1 (stereo unspecified),100*,50*,51*,4,50,57*,85*,TIM10 conf=60*;FLuc counter=52*
CCOc1ccc(C(=O)NC(=S)N(Cc2ccccc2)Cc2ccccc2)cc1,x,x,x,1,x,x,x,
O=C(NCCc1ccccc1)C(c1cccs1)N(C(=O)CCl)c1ccc(Cl)cc1 (stereo unspecified),99*,55*,56*,-2,53*,54*,100*,TIM10 conf=-23;tim23-1 conf=58*;FLuc counter=52*
COc1ccc(NC(=O)c2ccc(-c3c(C)noc3C)c3ccoc23)cc1,x,x,x,-1,x,x,x,
Cc1ccc(/C=C/C(=O)c2c(C)cc(C)[nH]c2=O)cc1,70*,43*,31,-3,27,38*,45*,FLuc counter=51*
Cc1cc(C)cc(CC(=O)N2CCC2(C)C(=O)NS(=O)(=O)c2ccccc2Cl)c1 (stereo unspecified),x,x,x,0,x,x,x,
COc1ccccc1/C=C/C(=O)c1ccc(NC(C)=O)cc1,63*,43*,44*,0,33,24,52*,TIM10 conf=-3;FLuc counter=59*
NC(=O)Nc1ccc(Cl)cc1,-6,-14,-25,1,9,x,x,
N/C(Cc1ccc([N+](=O)[O-])cc1)=N\OC(=O)c1ccc2ccccc2c1,88*,54*,90*,0,81*,47*,40,TIM10 conf=89*;tim23-1 conf=92*;FLuc counter=61*
O=C(N/N=C/c1cc(Cl)cc([N+](=O)[O-])c1O)c1cc(-c2ccccn2)nc2ccccc12,59*,45*,19,44,51*,9,2,tim23-1 conf=23
O=C(c1cc(COc2cccc3cccnc23)on1)N1CCC[C@H]1CO,x,x,x,0,x,x,x,
Brc1ccc2c(c1)OCCOCCOc1cc(Br)ccc1OCCOCCOCCO2,74*,57*,35,8,62*,62*,40,tim23-1 conf=72*;FLuc counter=60*
